Only a selection was taken, and hits are over-represented in it overall.
Pf Dd2 growth: blocks in vitro growth of P. falciparum Dd2. P. falciparum Dd2 growth, SYBR Green, 72 h. Potency, µM (highest dose often 28.9 µM), for the others: at the top dose activity, negative = inhibition, most hits filed as inhibitors. hit rate 4.3% among 120,000. AID 1347417; active means well fitted inhibition curve with a large enough effect;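 further: plate controls were DMSO vehicle for no effect and reference drug for full effect; nearly all actives have a fitted effect of over 65% in size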
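Readout: SYBR Green fluorescence, 485 nm excitation, 535 nm emission, after ~16 h lysis at 37C. Before that, Dd2-infected red cells (2.5% hematocrit) grew 72 h with compound, 29 uM top final concentration.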
* marks the source's active call; other numbers are inactive results; i = inactive; [ ] = dose if it differs, or a comment. Potency means the concentration at half of the fitted maximal effect.

SMILES | Pf Dd2 growth
CC1=C[C@@H](CN2CCN(C)CC2)[C@H](C(C)C)C[C@H]1Cc1nnc(C)o1 | i
Cc1nn2c(c1-c1ccccc1C(C)C)N(C(=O)Cc1ccc(O)cc1)CCC2 | i
COc1cccc(C(=O)COC(=O)c2cc(-c3cccs3)nc3ccccc23)c1 | i
Cc1ccc(C(=O)CSc2nc3cc(C(=O)NC4CCCC4)ccc3c(=O)n2CC2CCCO2)cc1 (stereo not given) | -17%
COc1cc(S(=O)(=O)N2CCc3c(nc[nH]c3=O)C2)c(OC)cc1C | -10%
COCCNC(=O)C1COC2(CCN(C(=O)c3ccccc3F)CC2)N1C(=O)c1cccc(OC)c1 (stereo not given) | -8%
COc1cccc(CN(C)Cc2ccccc2C(F)(F)F)c1 | -18%[44.1 µM]
CC1=C[C@@H](CNS(=O)(=O)c2cccc(C#N)c2)[C@H](C(C)C)C[C@H]1CC(=O)NCc1cccnc1 | -4%
COc1ccc(-c2cc3c(=O)n(CCNC(=O)Cc4cccs4)ccn3n2)cc1 | i
COc1ccc(-c2noc(-c3nnn(-c4ccc(C(C)C)cc4)c3C)n2)cc1OC | 8.9µM*
CC(C)S(=O)(=O)CCNc1nccc(-c2cccnc2)n1 | -7%
CCCOc1ccc(/C=C/C(=O)Nc2sc3c(c2C(=O)OCC)CCC(C)C3)cc1OC (stereo not given) | 43%
O=C(C[C@@H]1C[C@H]2O[C@H](CNC3CCC(F)(F)CC3)[C@@H](O)[C@H]2O1)N1CCC(F)(F)C1 | 0%[44.1 µM]
Cc1nc(CN2CCN(C(=O)[C@H]3CC[C@@H](N)C3)CC2)cs1 | 22%
CC(=O)N1Cc2ccccc2CC2(CCCN2CC2CCCC2)C1 (stereo not given) | 10µM*
O=C(NCc1cccs1)c1nc(-c2ccsc2)c2ccccn12 | i
CC(=O)NC1(C)CCN(Cc2ccc(-c3ccc(N4CCOCC4)cc3)cc2)C1 (stereo not given) | -21%[44.1 µM]
Cc1cccc(-n2c(Cc3ccccc3)nnc2SCc2nc(-c3cccs3)no2)c1 | -20%
CCOC(=O)c1cc(-c2ccccc2)n(CCC(=O)Nc2cc(C)cc(C)c2)c1C | 3.2µM*
Cc1ccc(-c2cc(C(=O)NCCN3CCN(C)CC3)n(C)c2)cc1 | -15%
Cc1ccc(C)c(N2CCN(C(=O)CCn3c(=O)c4cccn4c4cccnc43)CC2)c1 | i
O=C(CN1C(=O)C2(SCC(=O)N2c2cccc(Cl)c2)c2ccccc21)NCc1ccccc1 (stereo not given) | 11µM*
N#Cc1ccc(S(=O)(=O)NC2CCc3n[nH]c(=O)n3CC2)cc1 (stereo not given) | 16%
CC(=O)c1sccc1-c1cc(NCc2ccccn2)nc2[nH]ccc12 | -28%
CCn1c(C2CCCN(C(=O)NCc3ccc(OC)cc3)C2)nn(C)c1=O (stereo not given) | i
SMILES | Pf Dd2 growth
O=C(c1ccc(C(F)(F)F)cc1)N1CCN(C2CCN(Cc3ccccn3)C2=O)CC1 (stereo not given) | i
Cc1ccc(OCC(=O)N2C[C@@H](Oc3ccccc3)C[C@@H]2C(=O)N2CCOCC2)cc1 | 9%
O=C(NC1CCN(c2cc(-c3cccs3)[nH]n2)C1)c1cc2ccccc2[nH]1 (stereo not given) | 14µM*
Cc1ccc(CNC(=O)CN(c2ccc(C)cc2)S(=O)(=O)c2c(C)nn(C)c2C)cc1 | 29%
COc1ccc(-c2cc3ccc(O)c(CN4CCCC(C)C4)c3oc2=O)cc1OC (stereo not given) | 4.5µM*
C[C@@H]1CN(C(=O)Cc2cc3c(cc2Cl)OCCO3)C[C@@]1(O)C1CCC1 | 0%
OC1(CN2CCN(c3cccc(C(F)(F)F)c3)CC2)CNCCOC1 (stereo not given) | -11%
O=C(c1nc(-c2ccc(F)cc2)c2ccccn12)N1CCOCC1 | 13%[44.1 µM]
COCCNC(=O)[C@@H]1Cc2cn(Cc3ccccn3)c3cccc(c23)[C@H](CC(C)C)N1 | i
CC(C)Cc1nc2nccc(-c3ccsc3)n2n1 | -20%
CCCCNC(=O)CC(c1cccc2c1OCO2)c1c[nH]c2c(CC)cccc12 (stereo not given) | 10µM*
CCNC(=O)N[C@H]1[C@H](O)[C@@H](N2CCN(c3ccccc3)CC2)[C@@H]2OC[C@H]1O2 | -12%[44.1 µM]
Cc1noc(C)c1[S+](=O)([O-])N1CCC2(C1)N=C(c1cccnc1)C(=O)N2 (stereo not given) | -1%
Cc1ccc(S(=O)(=O)Cc2nc(-c3ccc(C(=O)NCc4ccccc4C)cc3)oc2C)cc1 | -9%
Cc1cc(C)cc(N2C(=O)CC(c3ccc(C(F)(F)F)cc3)C3=C2COC3=O)c1 (stereo not given) | 30%
O=C(NCc1ccccc1)C1CCC(=O)N1C1CCN(C(=O)c2cc(F)ccc2F)CC1 (stereo not given) | -15%
Cc1ccc(NC(=O)N2c3ccccc3CC2c2nc(C3CC3)no2)c(C)c1 (stereo not given) | i[5.79 µM]
CCC(C(=O)N1CCCn2nc(C(=O)Nc3ccccc3)cc2C1)n1cccn1 (stereo not given) | -14%
Oc1cccc(CN2CCCC23CCN(c2ccc(C(F)(F)F)cn2)CC3)c1 | 4.5µM*
COc1ccc(-c2nc(C)nc3c2CCN(Cc2cc(C)on2)CC3)cc1 | -13%
COc1ccc(-c2nc(C)c(CCNS(=O)(=O)c3ccc(F)cc3)s2)cc1OC | -23%
Cc1ccc(Cl)cc1N1CCN(C(=O)CCC(=O)Nc2ccc3nc(N4CCC(C)CC4)cc(C)c3c2)CC1 | 3.5µM*
Cc1ccc2nc(N(Cc3cccnc3)C(=O)CCS(=O)(=O)c3ccccc3)sc2c1 | i
C[C@H]1CN(C(=O)Cc2ccccc2)C[C@@H]1c1nc(-c2ccncc2)no1 | -24%
O=[N+]([O-])c1cc(-c2nc(-c3ccco3)no2)ccc1NCc1ccccc1 | -8%
SMILES | Pf Dd2 growth
COc1cc(-c2nc(CN3CCSCC3)c(C)o2)ccc1F | -13%
COc1ccccc1N1CCN(c2ccc(=O)n(CC(=O)Nc3cc(F)ccc3C)n2)CC1 | 33%
COc1cccc(NC(=O)Cn2nc(N3CCN(c4ccccc4)CC3)ccc2=O)c1 | -10%
CC(C)CCNC(=O)C1CCN(C(=O)c2cc3sccc3n2Cc2ccc(Cl)cc2)CC1 | 13µM*
CCCN1CCN(C(=O)c2cc(-c3ccc(F)cc3)cn2CC)CC1 | -20%
CNC(=O)c1cn2c(n1)CN(C(=O)c1ccccc1F)CC2 | 8%[44.1 µM]
COCCOc1ccc(C(=O)N[C@@H]2CN(C(=O)Nc3cccc(C(F)(F)F)c3)CCC[C@H]2O)cc1 | i
CC(=O)N1C[C@@H]2CCCN3CCC[C@@H]([C@H]23)[C@H]1CCCC(=O)N1CCN(c2ccccn2)CC1 | i
CCCNC(=O)Cc1csc2nc(C)c(-c3cc(C)n(-c4cc(Cl)ccc4C)n3)c(=O)n12 | -10%
O=C(C1CCN(S(=O)(=O)c2ccc(Br)s2)CC1)N1CCN(c2ccc(F)cc2)CC1 | -8%
O=C(c1ccc(F)c(Cl)c1)N1C[C@@H](CO)[C@H](c2ccccn2)C1 | 0%
CCOC(=O)c1c(C)[nH]c(C)c1S(=O)(=O)N1CCC(C(=O)N2CCN(c3ccccc3F)CC2)CC1 | i
COc1ccc(-c2cc(N3CCCC(NC(=O)Cc4ccc(F)cc4)C3)n[nH]2)cc1 (stereo not given) | -24%
CCOC(=O)c1c(C)[nH]c(CCC(=O)NCCCN2CCN(c3ccccc3F)CC2)c1C | 11µM*
Cc1cc(C)c(S(=O)(=O)NCCn2c(C)cnc2C2CC2)cc1C | 11µM*
Cc1nnc(N2CCC(C(=O)NCCc3ccccc3)CC2)c2nn(-c3ccccc3)c(C)c12 | -16%
O=C(Nc1nccs1)c1ccc2c(c1)OCCN(CCC(F)(F)F)C2 | -7%[44.1 µM]
O=C(Nc1ccc(OC(F)(F)F)cc1)c1cc(-c2ccc[nH]2)n[nH]1 | -22%
COc1cc2c(cc1Oc1cccc(N(C)C)c1)NC(=O)C21CCN(C(C)=O)CC1 | -9%[44.1 µM]

Source: PubChem
